HPGD inh: HPGD (human) dehydrogenase inhibition; Potency, µM, inactives show top-dose activity change, negative = inhibition, usual class: inhibitors; purified HPGD, NADH fluorescence kinetic, PGE2 substrate; 4.3% of 150,000 active; P15428; note: potency is the fitted concentration of half-maximal effect
Target sequence (P15428 whole entry, looked up): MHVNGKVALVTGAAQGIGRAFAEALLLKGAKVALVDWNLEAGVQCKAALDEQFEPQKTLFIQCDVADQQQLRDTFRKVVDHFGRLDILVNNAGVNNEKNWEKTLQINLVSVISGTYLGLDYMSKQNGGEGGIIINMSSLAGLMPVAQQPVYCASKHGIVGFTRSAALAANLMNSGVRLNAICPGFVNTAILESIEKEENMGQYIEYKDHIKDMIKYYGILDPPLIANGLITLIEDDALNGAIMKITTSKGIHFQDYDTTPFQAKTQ
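NADH formation kinetics: reaction with 30 uM PGE2 and 1 mM NAD+ (final), 20 nM enzyme, Tris-HCl pH 8 with Tween 20, after 15 min compound preincubation at room temperature. Fluorescence change, last versus first of five reads.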
ALDH1A1 inh: blocks purified human ALDH1A1 activity | Potency, µM (series often up to 75.3 µM), for the others: top-dose activity, negative = inhibition, hits mostly inhibitors | 7.3% of 220,000 active | P00352 | Purified ALDH1A1, NADH fluorescence, propionaldehyde substrate;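 note: potency is the fitted concentration of half-maximal effect; plate controls were no enzyme wells and a reference inhibitor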
PNC assembly inh: perinucleolar compartment assembly inhibition; 3.1% of 140,000 active; PC3M PTB-GFP, PNC prevalence imaging, 16 h; stronger effect = lower value; activity change (PNC), negative = inhibition, % at 10 µM;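 active = readout at or below -70, meaning at least 70% loss of cells showing the perinucleolar compartment, a nuclear body marking cancer cells; inconclusive = readout between -30 and a set limit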;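 note: plate controls were DMSO wells for no effect and camptothecin positive control wells for full effect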
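PC3M cells stably expressing PTB-GFP, 750–1000 cells/well, treated 16 h at 37 °C with compound (23 nl of library stock), in duplicate. After paraformaldehyde fixation and Hoechst stain, imaged at 20x; PNC prevalence scored by image analysis.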
The depositor's hits bear a star; ? = inconclusive; / = not tested or not shown; [ ] = another dose, or the depositor's remark. Only some compounds are listed: those with a hit (about 11% of all), similar ones and a draw of the others. Unless noted, calls come from the whole dose curve; as a rule, active = well fitted inhibition curve with a large enough effect (not every such curve was filed as active); inconclusive = small, poorly fitted or top-dose-only effect, or another doubt; inactive = no such curve, though single readings can be large or run the other way. Unless noted, % is set by controls: 0 for no effect and ±100 for the full control effect.

SMILES	HPGD inh	ALDH1A1 inh	PNC assembly inh
CC1CC1C(=O)OCC(=O)Nc1ccc2[nH]c(=O)[nH]c2c1 (stereo not drawn)	/	-4.9%	/
O=c1cc(CO)oc(C(Nc2ccccn2)c2ccsc2)c1O (stereo not drawn)	?	?	-25.8
O=C1C[C@H]2CCCCC(=O)N3CC[C@@H](C1)[C@@H]23	-10.3%	-10.9%[120 µM]	/
COCCNC(=O)COc1ccc(OCCNC[C@H](O)COc2ccccc2)cc1	/	1.6%	/
O=C(Cc1ccc(Cl)cc1)Nc1ccc(SC(F)F)cc1	-6.3%	1.7%	-16.1
S=c1[nH]nc(-c2ccco2)n1/N=C/C=C/c1ccco1	14.1µM*	-8.3%	?
Cc1cc(C)cc(CSCC(=O)N/N=C/c2ccc(OCC(=O)NCc3ccco3)cc2)c1	-18.4%	4.8%	?
COCCOC(=O)C1=C(C)NC(=S)NC1c1cccs1 (stereo not drawn)	/	22.4µM*	/
COC(=O)[C@@H]1CCCN1Cc1nc(Cc2ccc(OC)c(OC)c2)no1	/	0.891µM*	/
CCOC(=O)CSC1=NC(=O)CS1	14.1µM*	31.6µM*	?
Cc1ccc(CN(CC(=O)N/N=C/c2ccccc2[N+](=O)[O-])S(=O)(=O)c2ccc(C)cc2)cc1	-17.5%	?	17.8
CC(C)Cn1[nH]c2c3c(ccc2c1=O)C(=O)c1ccccc1C3=O	2µM*	?	19.8
Cc1ccccc1NC(=O)CSc1ccc(-c2ccco2)nn1	-11.5%	?	15.2
CNC(=S)N1CCC(c2nc3ccccc3s2)CC1	/	-1.3%	/
O=C(Cc1nc2ccccc2[nH]1)c1ccc([N+](=O)[O-])cc1	/	17.8µM*	/
OCCNc1nc(-c2ccccc2)nc2ccccc12	/	0.5%	/
CSCCC(NC(=O)c1ccc(Cl)cc1)C(=O)O (stereo not drawn)	/	5.6%	/
COc1ccccc1N1CCN(CCC(=O)Nc2ccc3c(c2)OCO3)CC1	-7.9%	-3.1%	-23.5
Cn1cc(-c2nnnn2-c2ccccc2)c(=O)c2ccccc21	-12.2%	7.08µM*	30.4
O=C(O)CC[C@@H](C(=O)O)N1C(=O)[C@@H]2[C@@H]3CC[C@H](C3)[C@@H]2C1=O	-2.1%	6.5%[13.5 µM]	/
Cc1ccc(NC(=O)Nc2ccc(F)c(Cl)c2)cc1	/	-2.2%	/
COc1cc(N)c(Cl)cc1C(=O)CCC1CCN(CCNS(C)(=O)=O)CC1	-3.0%	?	/
O=C(CSc1nc2ccccc2c2ccccc12)c1ccccc1	-19.6%	-11.7%[13.5 µM]	/
O=C1CSC(=Nc2ccccc2Cl)N1	15.8µM*	?	-16.2
O=C1/C(=C\c2ccco2)SC(=S)N1c1ccccc1	-19.0%	8.91µM*	-5.0
SMILES	HPGD inh	ALDH1A1 inh	PNC assembly inh
CCN(CC)c1nc2c(s1)C(=O)NCCC2	-11.3%	?	2.6
COc1ccc(CNc2ncnc3ccc(-c4c(C)noc4C)cc23)c(OC)c1	/	19.8%	/
COc1ccc(C(C)=O)cc1CSc1nnc(-c2ccccc2O)n1-c1ccccc1	?	?	-25.0
CCCCCC(=O)NNC(=S)NC(=O)c1ccc([N+](=O)[O-])cc1	/	6.31µM*	/
CCOCCCNC(=O)/C(C#N)=C/c1cc(OC)c(O)c([N+](=O)[O-])c1	/	12.6µM*	/
Cc1ccc(NC(=S)c2nc3ccccc3[nH]2)c(C)c1	31.6µM*	?	15.1
Cc1ccc(N2CCN(C(=O)c3ccccc3NC(=O)C3CC=CCC3C(=O)O)CC2)cc1 (stereo not drawn)	-6.5%	?	53.8
Cc1cnc(CNc2ccnc(-c3cccnc3)n2)cn1	/	-5.4%	/
COc1cc2cc(CN(Cc3cccs3)C(=S)Nc3ccccc3)c(=O)[nH]c2cc1OC	-24.6%	?	34.9
CC1=C(C(=O)NC2CCC(C)CC2)C2(CCC(C)CC2)OC1=O (stereo not drawn)	-5.6%	-4.7%	19.3
CCOc1cc(/C=C2\SC(=Nc3ccc(F)cc3)N(c3ccc(F)cc3)C2=O)ccc1OCC(=O)O	/	5.2%	/
